# Inconclusive results are not listed. Activity calls are given as the source filed them. How the source made its calls: active means hit-call score of the fitted dose curve at least 0.9, where 1 is the maximum; inconclusive means response in the unintended direction; inactive means score below 0.9.
# Experiments:
# [1] = target: rat Opioid Receptor, Non-selective Binding, Oprm1 (gene 25601) (UniProt P33535); test: NVS_GPCR_rOpiate_NonSelective: NovaScreen (NVS) G Protein-Coupled Receptor Assay for rat Opioid Receptor, Non-selective Binding (AID 2283318)
# In short: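 Filter-based radioligand displacement using rat forebrain membrane preparations, measured 1.5 h post-dosing. Single-concentration duplicate screen at 25 uM, follow-up in concentration series; activity taken as signal loss relative to DMSO.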
# [2] = NVS_IC_rCaDHPRCh_L: NovaScreen (NVS) Ion Channel Assay for rat Calcium Channel, Type L, Dihydropyridine Site (CaDHPRCh_L) (AID 2283320)
# In short: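 Rat cortex membrane preparation; dihydropyridine-site radioligand displacement read 1 h post-dose by filtration and scintillation. Primary single-point screen 25 uM in duplicate, then concentration series to 50 uM maximum; DMSO as negative control.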
# [3] = target: rat Glutamate, AMPA Site (AMPA), Gria1 (gene 50592) (UniProt P19490); test: NVS_LGIC_rAMPA: NovaScreen (NVS) Ligand-Gated Ion Channel Assay for rat Glutamate, AMPA Site (AMPA) (AID 2283324)
# In short: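 Screening at 25 uM in duplicate preceded concentration series reaching 50 uM for qualifying compounds. Radioligand displacement on rat forebrain membranes, 1 h, filter-based scintillation readout; reduced binding relative to DMSO.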
# [4] = target: rat Oxytocin Receptor (OXT), Oxtr (gene 25342) (UniProt P70536); test: NVS_GPCR_rOXT: NovaScreen (NVS) G Protein-Coupled Receptor Assay for rat Oxytocin Receptor (OXT) (AID 2283330)
# In short: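 Binding to rat uterine membrane receptor was followed by scintillation counting of filter-trapped radioligand after 1 h. A 25 uM duplicate single-point screen preceded concentration series with a top of 50 uM. Signal loss was analysed relative to DMSO.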
# [5] = target: human Androgen Receptor (AR), AR (gene 367) (UniProt P10275); test: NVS_NR_hAR: NovaScreen (NVS) Nuclear Receptor Binding Assay for human Androgen Receptor (AR) (AID 2283332)
# In short: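 LnCAP cell-free extract; radioligand displacement read by scintillation counting after 20 h. Primary screen single concentration 25 uM in duplicate, actives then run as concentration series; loss-of-signal fitted relative to DMSO baseline.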
# [6] = target: rat Thyrotropin Releasing Hormone Receptor (TRH), Trhr (gene 25570) (UniProt Q01717); test: NVS_GPCR_rTRH: NovaScreen (NVS) G Protein-Coupled Receptor Assay for rat Thyrotropin Releasing Hormone Receptor (TRH) (AID 2283329);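 further: hit means lower bound tracer signal versus DMSO baseline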
# In short: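 Cell-free radioligand binding on rat forebrain membranes; bound tracer measured by filter-based scintillation counting 4 hours after dosing. Loss of signal versus DMSO baseline indicates displacement; primary screen at 25 uM in duplicate, actives then run in concentration series.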
# [7] = target: bovine Gamma-Aminobutyric Acid Type A Receptor BDZ, alpha 1 site (GABARa1), GABRA1 (gene 780973) (UniProt P08219); test: NVS_LGIC_bGABARa1: NovaScreen (NVS) Ligand-Gated Ion Channel Assay for bovine Gamma-Aminobutyric Acid Type A Receptor BDZ, alpha 1 site (GABARa1) (AID 2283321)
# In short: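 Bovine cortex membrane preparation, benzodiazepine site on GABA-A alpha1; specific radioligand displacement read after 0.75 h by filtration and scintillation. Screen at 25 uM, then singleton titrations up to 50 uM; DMSO baseline.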
# [8] = target: rat Peripheral-type Benzodiazepine Receptor (PBR), Tspo (gene 24230) (UniProt P16257); test: NVS_MP_rPBR: NovaScreen (NVS) Membrane Protein Assay for rat Peripheral-type Benzodiazepine Receptor (PBR) (AID 2283335)
# In short: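 Competitive displacement of specific radioligand from rat kidney membrane PBR, read by filtration and scintillation after 1 h. Compounds first tested at 25 uM in duplicate, then in concentration series; signal loss relative to DMSO.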
# [9] = NVS_IC_rCaBTZCHL: NovaScreen (NVS) Ion Channel Assay for Calcium Channel, Type L, Benzothiazepine Site (CaBTZCHL) (AID 2283337)
# In short: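 Test chemicals were added to rat cortical membranes and incubated 1.5 h with a tritiated or iodinated radioligand for the benzothiazepine site. Bound ligand was separated by filtration and counted. Actives from the 25 uM duplicate screen were retested in concentration series.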
# [10] = target: rat Gamma-Aminobutyric Acid Type A Receptor BDZ, alpha 6 site (GABARa6), Gabra6 (gene 29708) (UniProt P30191); test: NVS_LGIC_rGABARa6: NovaScreen (NVS) Ligand-Gated Ion Channel Assay for rat Gamma-Aminobutyric Acid Type A Receptor BDZ, alpha 6 site (GABARa6) (AID 2283339)
# In short: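 Actives from a 25 uM duplicate screen were retested in concentration series (max 50 uM). Specific radioligand displacement from rat cerebellar membranes was counted by filter-based scintillation at 1 h; DMSO served as baseline.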
# [11] = target: rat Vasopressin 1 Receptor (V1), Avpr1a (gene 25107) (UniProt P30560); test: NVS_GPCR_rV1: NovaScreen (NVS) G Protein-Coupled Receptor Assay for rat Vasopressin 1 Receptor (V1) (AID 2283316)
# In short: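 Concentration-response up to 50 uM for chemicals passing a threshold such as 30% inhibition in an initial duplicate 25 uM screen. Displacement of radioligand from rat liver membranes measured after 1.5 h by filtration and scintillation.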
# [12] = target: rat Neonicotinoid receptor (NNR), Chrna7 (gene 25302) (UniProt Q05941); test: NVS_LGIC_rNNR_BungSens: NovaScreen (NVS) Ligand-Gated Ion Channel Assay for rat Neonicotinoid receptor (NNR) (AID 2283315)
# In short: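 Rat cortical membrane preparation incubated 2.5 h with tritiated or iodinated radioligand and test chemical. Bound radioactivity was filtered and counted by scintillation, and displacement was analysed against DMSO.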
# Sequence of rat Thyrotropin Releasing Hormone Receptor (TRH), Trhr (gene 25570) (Q01717 whole entry, looked up): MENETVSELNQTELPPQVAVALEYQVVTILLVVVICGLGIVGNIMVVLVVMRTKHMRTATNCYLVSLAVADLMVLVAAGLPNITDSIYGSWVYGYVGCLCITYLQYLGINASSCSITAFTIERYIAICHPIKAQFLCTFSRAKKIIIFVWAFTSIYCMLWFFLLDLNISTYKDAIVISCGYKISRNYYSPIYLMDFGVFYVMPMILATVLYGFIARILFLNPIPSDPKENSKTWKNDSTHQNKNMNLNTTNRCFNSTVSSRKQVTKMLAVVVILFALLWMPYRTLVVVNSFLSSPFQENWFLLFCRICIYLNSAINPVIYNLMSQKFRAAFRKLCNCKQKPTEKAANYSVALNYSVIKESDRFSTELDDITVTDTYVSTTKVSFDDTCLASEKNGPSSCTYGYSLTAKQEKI
# Sequence of rat Gamma-Aminobutyric Acid Type A Receptor BDZ, alpha 6 site (GABARa6), Gabra6 (gene 29708) (P30191 whole entry, looked up): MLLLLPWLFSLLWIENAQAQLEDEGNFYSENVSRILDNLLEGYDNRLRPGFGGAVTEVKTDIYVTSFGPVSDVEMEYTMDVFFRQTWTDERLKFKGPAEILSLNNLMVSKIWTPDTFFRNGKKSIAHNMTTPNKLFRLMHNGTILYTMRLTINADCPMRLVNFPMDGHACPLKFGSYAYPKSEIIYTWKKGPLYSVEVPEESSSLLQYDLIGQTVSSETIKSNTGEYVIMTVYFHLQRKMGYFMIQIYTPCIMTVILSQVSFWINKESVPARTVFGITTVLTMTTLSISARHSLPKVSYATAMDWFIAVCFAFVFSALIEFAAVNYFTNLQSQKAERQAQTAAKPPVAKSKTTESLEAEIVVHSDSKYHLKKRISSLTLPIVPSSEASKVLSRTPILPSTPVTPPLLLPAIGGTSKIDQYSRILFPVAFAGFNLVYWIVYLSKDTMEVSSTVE
# Sequence of rat Neonicotinoid receptor (NNR), Chrna7 (gene 25302) (Q05941 whole entry, looked up): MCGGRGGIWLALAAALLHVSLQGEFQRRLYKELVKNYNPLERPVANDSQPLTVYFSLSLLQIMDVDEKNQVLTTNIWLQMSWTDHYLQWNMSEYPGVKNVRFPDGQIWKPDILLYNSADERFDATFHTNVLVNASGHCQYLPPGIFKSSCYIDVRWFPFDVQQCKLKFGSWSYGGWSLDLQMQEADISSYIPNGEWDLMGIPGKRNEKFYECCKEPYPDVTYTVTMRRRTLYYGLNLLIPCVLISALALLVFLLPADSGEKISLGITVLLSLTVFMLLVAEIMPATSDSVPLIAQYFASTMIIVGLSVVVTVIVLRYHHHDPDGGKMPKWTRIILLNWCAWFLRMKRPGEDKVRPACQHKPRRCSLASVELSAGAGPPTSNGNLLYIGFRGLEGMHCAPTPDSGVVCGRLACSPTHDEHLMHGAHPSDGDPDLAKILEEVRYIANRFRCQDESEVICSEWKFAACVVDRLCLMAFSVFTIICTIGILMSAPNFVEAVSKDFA
# Sequence of rat Peripheral-type Benzodiazepine Receptor (PBR), Tspo (gene 24230) (P16257 whole entry, looked up): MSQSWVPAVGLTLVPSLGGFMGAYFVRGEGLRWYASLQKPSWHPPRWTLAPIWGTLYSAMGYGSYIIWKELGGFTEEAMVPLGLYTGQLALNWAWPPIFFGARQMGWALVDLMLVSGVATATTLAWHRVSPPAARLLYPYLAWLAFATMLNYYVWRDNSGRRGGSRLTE
# Sequence of rat Glutamate, AMPA Site (AMPA), Gria1 (gene 50592) (P19490 whole entry, looked up): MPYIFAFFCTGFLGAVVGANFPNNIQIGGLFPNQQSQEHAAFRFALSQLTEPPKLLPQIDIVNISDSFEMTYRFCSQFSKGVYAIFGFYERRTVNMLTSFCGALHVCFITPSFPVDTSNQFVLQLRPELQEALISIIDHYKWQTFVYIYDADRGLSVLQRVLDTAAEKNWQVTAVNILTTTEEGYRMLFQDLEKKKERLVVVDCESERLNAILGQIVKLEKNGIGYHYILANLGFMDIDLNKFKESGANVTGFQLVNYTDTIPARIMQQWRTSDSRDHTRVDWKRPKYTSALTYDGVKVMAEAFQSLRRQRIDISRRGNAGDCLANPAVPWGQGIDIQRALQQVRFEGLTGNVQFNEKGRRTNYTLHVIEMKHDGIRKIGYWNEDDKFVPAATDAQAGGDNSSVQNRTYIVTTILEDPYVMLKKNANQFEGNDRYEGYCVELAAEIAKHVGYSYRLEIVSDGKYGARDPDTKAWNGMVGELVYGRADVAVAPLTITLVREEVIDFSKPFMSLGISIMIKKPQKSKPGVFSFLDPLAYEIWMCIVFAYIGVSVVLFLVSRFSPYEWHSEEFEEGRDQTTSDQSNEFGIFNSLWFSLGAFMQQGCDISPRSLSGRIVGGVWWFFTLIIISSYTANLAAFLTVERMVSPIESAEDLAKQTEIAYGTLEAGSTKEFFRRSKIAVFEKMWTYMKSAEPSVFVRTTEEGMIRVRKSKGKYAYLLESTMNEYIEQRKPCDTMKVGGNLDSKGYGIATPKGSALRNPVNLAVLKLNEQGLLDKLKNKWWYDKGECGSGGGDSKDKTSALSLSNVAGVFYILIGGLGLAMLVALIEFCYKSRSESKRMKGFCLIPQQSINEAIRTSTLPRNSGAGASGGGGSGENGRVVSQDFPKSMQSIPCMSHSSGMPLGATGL
# Sequence of rat Oxytocin Receptor (OXT), Oxtr (gene 25342) (P70536 whole entry, looked up): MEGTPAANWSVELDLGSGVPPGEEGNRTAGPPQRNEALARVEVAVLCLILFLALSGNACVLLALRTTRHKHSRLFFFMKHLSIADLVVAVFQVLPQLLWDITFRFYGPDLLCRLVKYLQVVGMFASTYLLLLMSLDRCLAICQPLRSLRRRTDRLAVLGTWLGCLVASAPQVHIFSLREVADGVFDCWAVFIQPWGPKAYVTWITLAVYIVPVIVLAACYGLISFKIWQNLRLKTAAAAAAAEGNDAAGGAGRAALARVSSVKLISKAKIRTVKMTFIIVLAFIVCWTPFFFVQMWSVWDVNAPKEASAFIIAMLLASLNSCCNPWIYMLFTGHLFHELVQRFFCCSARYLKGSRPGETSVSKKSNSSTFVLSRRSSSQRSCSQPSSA
# Sequence of rat Vasopressin 1 Receptor (V1), Avpr1a (gene 25107) (P30560 whole entry, looked up): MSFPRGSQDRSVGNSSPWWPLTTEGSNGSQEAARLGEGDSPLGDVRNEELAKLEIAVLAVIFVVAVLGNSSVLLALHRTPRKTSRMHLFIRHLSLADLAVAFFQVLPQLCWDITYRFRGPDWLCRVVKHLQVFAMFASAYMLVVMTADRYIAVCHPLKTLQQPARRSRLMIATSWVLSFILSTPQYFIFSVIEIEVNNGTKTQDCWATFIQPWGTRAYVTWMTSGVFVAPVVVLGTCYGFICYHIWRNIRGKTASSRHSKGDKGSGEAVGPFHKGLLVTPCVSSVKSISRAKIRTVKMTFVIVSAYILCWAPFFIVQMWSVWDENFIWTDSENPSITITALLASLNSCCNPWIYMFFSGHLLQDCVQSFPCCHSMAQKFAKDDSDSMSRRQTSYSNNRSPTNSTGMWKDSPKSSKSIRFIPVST
# Sequence of bovine Gamma-Aminobutyric Acid Type A Receptor BDZ, alpha 1 site (GABARa1), GABRA1 (gene 780973) (P08219 whole entry, looked up): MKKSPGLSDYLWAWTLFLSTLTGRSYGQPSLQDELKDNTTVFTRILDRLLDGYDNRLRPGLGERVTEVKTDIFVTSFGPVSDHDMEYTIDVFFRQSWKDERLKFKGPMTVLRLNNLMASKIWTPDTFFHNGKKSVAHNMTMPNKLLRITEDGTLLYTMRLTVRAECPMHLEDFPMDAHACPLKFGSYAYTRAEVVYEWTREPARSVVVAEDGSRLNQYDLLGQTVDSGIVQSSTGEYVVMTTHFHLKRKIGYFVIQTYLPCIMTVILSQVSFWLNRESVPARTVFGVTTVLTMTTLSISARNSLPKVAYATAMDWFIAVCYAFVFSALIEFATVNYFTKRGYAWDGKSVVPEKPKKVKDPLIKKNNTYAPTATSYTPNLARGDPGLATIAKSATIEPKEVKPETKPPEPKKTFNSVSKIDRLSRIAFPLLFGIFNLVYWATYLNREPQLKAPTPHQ
# Sequence of rat Opioid Receptor, Non-selective Binding, Oprm1 (gene 25601) (P33535 whole entry, looked up): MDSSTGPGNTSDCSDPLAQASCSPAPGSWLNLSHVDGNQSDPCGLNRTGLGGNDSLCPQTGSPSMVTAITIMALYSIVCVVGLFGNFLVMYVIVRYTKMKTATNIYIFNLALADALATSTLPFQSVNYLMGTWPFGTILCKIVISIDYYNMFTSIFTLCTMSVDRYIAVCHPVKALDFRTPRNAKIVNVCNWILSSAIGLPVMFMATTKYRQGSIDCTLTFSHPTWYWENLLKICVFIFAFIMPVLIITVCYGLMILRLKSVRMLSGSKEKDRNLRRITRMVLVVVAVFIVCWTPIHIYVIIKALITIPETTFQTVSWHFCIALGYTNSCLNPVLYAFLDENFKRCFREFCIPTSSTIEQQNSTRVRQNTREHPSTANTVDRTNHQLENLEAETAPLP
compound,measurement,setting,value
CC(=O)[O][Hg][c]1ccccc1,AC50,[1],31.9 µM (active)
same,AC50,[2],40.5 µM (active)
same,AC50,[3],9.18 µM (active)
same,AC50,[4],15.7 µM (active)
same,AC50,[5],16.9 µM (active)
Cc1ccc2ccccc2c1C,outcome,[6],inactive
Oc1cccc2cccnc12,outcome,[2],inactive
same,outcome,[6],inactive
Cn1sc(Cl)cc1=O,outcome,[7],inactive
same,outcome,[8],inactive
same,outcome,[9],inactive
same,outcome,[10],inactive
O=C(O)C(F)(F)C(F)(F)C(F)(F)C(F)(F)C(F)(F)C(F)(F)F,AC50,[11],39.2 µM (active)
Clc1nc(Cl)nc(Cl)n1,outcome,[6],inactive
COc1ccc(C=O)cc1,outcome,[6],inactive
C[C@]12CC[C@H](O)CC1=CC[C@@H]1[C@@H]2CC[C@]2(C)C(=O)CC[C@@H]12,outcome,[6],inactive
COc1cc2c(cc1OC)[C@@]13CCN4CC5=CCO[C@H]6CC(=O)N2[C@H]1[C@H]6[C@H]5C[C@H]43,AC50,[12],25 µM (active)
COC(=O)c1sccc1S(=O)(=O)NC(=O)Nc1nc(C)nc(OC)n1,outcome,[6],inactive
O=C(OC1CCCCC1)c1ccccc1C(=O)OC1CCCCC1,outcome,[6],inactive
Cl/C=C/Cl,outcome,[6],inactive
COP(=O)(OC)O/C(=C\Cl)c1cc(Cl)c(Cl)cc1Cl,outcome,[6],inactive
C[C@H]1CCCC(=O)CCC/C=C/c2cc(O)cc(O)c2C(=O)O1,outcome,[6],inactive
CN(C)N=O,outcome,[10],inactive
CCC(=O)c1ccccc1,outcome,[10],inactive

# From PubChem BioAssay (EPA / NIEHS)
